# Measurements taken from PubChem BioAssay.
# Results filed as inconclusive are left out. Calls of active or inactive are those of the source. Unless noted, no cut-off is given here; in the data, nearly all actives have AC50 up to about 26 µM.
# What was measured:
# [1] = viability loss in pontine glioma line – cell-based, SU-DIPG-XVII, MIPE5.0, CellTiter-Glo, qHTS, dose response (AID 1347060); conditions: CellTiter-Glo ATP luminescence;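 for AC50: cells exposed to compound for 48 hours before viability readout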
# [2] = viability loss in pontine glioma line – cell-based, SU-DIPG-XIII, MIPE5.0, CellTiter-Glo, qHTS, dose response (AID 1347064; cut-off not given, nearly all actives have AC50 up to about 23 µM;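 for AC50: cells exposed to compound for 48 hours before the viability read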); conditions: CellTiter-Glo ATP luminescence
# [3] = viability loss in pontine glioma line – cell-based, SU-DIPG-XXV, MIPE5.0, CellTiter-Glo, qHTS, dose response (AID 1347065); conditions: CellTiter-Glo ATP luminescence;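 note: cells exposed to compound for 48 hours before ATP readout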
# [4] = growth inhibition of DIPG cells – cell-based, MIPE5.0 library, qHTS (AID 1347068; cut-off not given, nearly all actives have IC50 up to about 30 µM;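 for IC50: cells exposed to compound for 48 hours before viability readout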); conditions: SU-DIPG-XXV viability
# [5] = JHH-DIPG-1 glioma cell viability, MIPE5.0 library, CellTiter-Glo luminescence, qHTS (AID 1347067); conditions: JHH-DIPG-1 glioma viability, CellTiter-Glo ATP luminescence;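 note: cells exposed to compound for 48 hours before readout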
# [6] = viability loss with induced miR-34 in A549 – imaging, A549 dox-inducible miR-34, nuclei and caspase counts, primary screen (AID 1347080;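 active = compounds whose cell count with miR-34 switched on is under 0.7 times the count with it off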); conditions: A549 miR-34 inducible, Hoechst nuclei count, 48 h
# [7] = MELAS cybrid and Rieske KO viability enhancers – cell-based, MELAS cybrids, Rieske KO mouse fibroblasts, CellTiter-Glo, primary screen (AID 1508586;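 active = mean z-score across replicates of 1.96 or higher in either the MELAS or the Rieske mutant cell line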;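 note: z relative to plate mean and SD of compound and empty wells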); conditions: low glucose
# [8] = stronger effect = lower value, cell number ratio, induced over uninduced
# [9] = measured here: relative caspase fold change +Dox/-Dox
# [10] = measured here: total cells with miR-34 induction, stronger effect = lower value
# [11] = measured here: total cells without miR-34 induction
# [12] = MELAS cybrid survival, CellTiter-Glo 48 h, stronger effect = higher value
# [13] = Rieske KO mouse fibroblast survival, CellTiter-Glo 72 h
smiles,measurement,setting,value
COc1ccc([C@@H](O)[C@@H](C)Oc2ccc([C@H]3O[C@H](c4ccc(O[C@H](C)[C@H](O)c5ccc(OC)c(OC)c5)c(OC)c4)[C@H](C)[C@H]3C)cc2OC)cc1OC,AC50,[1],20.9 µM (active)
same,AC50,[2],5.9 µM (active)
same,AC50,[3],10.5 µM (active)
same,IC50,[4],11.8 µM (active)
O=C1CC(c2c[nH]c3ccc(F)cc23)C(=O)N1 (stereo unspecified),outcome,[1],inactive
same,outcome,[2],inactive
same,outcome,[3],inactive
same,outcome,[4],inactive
Cn1ncc(Cl)c1-c1cc(C(=O)N[C@H](CN)Cc2cccc(F)c2)sc1Cl,AC50,[1],5.9 µM (active)
same,AC50,[2],2.95 µM (active)
same,AC50,[3],3.72 µM (active)
same,outcome,[4],inactive
O=C(NOCC(O)CO)c1ccc(F)c(F)c1Nc1ccc(I)cc1F (stereo unspecified),AC50,[1],0.417 µM (active)
same,AC50,[2],0.525 µM (active)
same,AC50,[3],0.934 µM (active)
same,AC50,[5],0.166 µM (active)
same,fold change,[6]; [8],1.1 (inactive)
same,fold change,[6]; [9],0.559
same,cell count,[6]; [10],2790
same,cell count,[6]; [11],2520
same,z-score,[7]; [12],-0.718 (inactive)
same,z-score,[7]; [13],-0.702
N#CCC1(n2cc(-c3ncnc4[nH]ccc34)cn2)CN(C2CCN(C(=O)c3ccnc(C(F)(F)F)c3F)CC2)C1,outcome,[1],inactive
same,outcome,[2],inactive
same,outcome,[3],inactive
same,outcome,[4],inactive
C=CC(=O)N1CC/C(=C\c2ccc(F)c([N+](=O)[O-])c2)C(=O)/C(=C/c2ccc(F)c([N+](=O)[O-])c2)C1,AC50,[1],0.0742 µM (active)
same,AC50,[2],0.059 µM (active)
same,AC50,[3],0.0934 µM (active)
same,IC50,[4],0.186 µM (active)
Cc1cc(F)c(C(=O)Nc2cccc(-c3nncn3C(C)C)n2)cc1-n1cnc(C2CC2)c1,AC50,[1],16.6 µM (active)
same,AC50,[2],18.6 µM (active)
same,AC50,[3],18.6 µM (active)
same,IC50,[4],18.6 µM (active)
C[C@@H](O)[C@@H]1NC(=O)[C@H](CCCCN)NC(=O)[C@@H](Cc2c[nH]c3ccccc23)NC(=O)[C@H](Cc2ccccc2)NC(=O)[C@@H](NC(=O)[C@H](N)Cc2ccccc2)CSSC[C@@H](C(=O)N[C@H](CO)[C@@H](C)O)NC1=O,outcome,[1],inactive
same,outcome,[2],inactive
same,outcome,[3],inactive
same,outcome,[5],inactive
same,fold change,[6]; [8],0.862 (inactive)
same,fold change,[6]; [9],0.995
same,cell count,[6]; [10],9290
same,cell count,[6]; [11],10800
same,z-score,[7]; [12],0.396 (inactive)
same,z-score,[7]; [13],-0.498
CCOC(=O)[C@@]1(CCCCCCOc2ccc(Cl)cc2)CO1,outcome,[1],inactive
same,outcome,[2],inactive
same,outcome,[3],inactive
same,outcome,[4],inactive
O=C(O)c1ccc(CN2CCC(CN[C@@H]3C[C@H]3c3ccccc3)CC2)cc1,outcome,[1],inactive
same,outcome,[2],inactive
same,outcome,[3],inactive
same,outcome,[4],inactive
Cc1c(NC(=O)OCC2COCCN2)cn2ncnc(Nc3ccc4c(cnn4Cc4cccc(F)c4)c3)c12 (stereo unspecified),AC50,[1],18.6 µM (active)
same,AC50,[2],23.5 µM (active)
same,AC50,[3],23.5 µM (active)
same,AC50,[5],20.9 µM (active)
same,fold change,[6]; [8],1.04 (inactive)
same,fold change,[6]; [9],0.875
same,cell count,[6]; [10],4510
same,cell count,[6]; [11],4340
same,z-score,[7]; [12],-0.264 (inactive)
same,z-score,[7]; [13],0.355
CNC(=O)c1cccc2cc(Oc3ccnc4cc(OCC5(N)CC5)c(OC)cc34)ccc12,AC50,[1],1.48 µM (active)
same,AC50,[2],1.32 µM (active)
same,AC50,[3],1.86 µM (active)
same,IC50,[4],7.42 µM (active)
